High-throughput results (PubChem)
DT40 TDP1 CPT: growth inhibition of DT40 Tdp1-/-;hTDP1 cells with camptothecin (screen for TDP1 inhibitors) | chicken DT40 Tdp1-/-;hTDP1 cells + 20 nM CPT, ATP luminescence, 48 h | Potency, µM (titrated, usually from 46.2 µM), for the others: at the top dose activity change, negative = growth inhibition, actives largely listed as inhibitors | actives 12% (n = 420,000); note: nearly all actives have a fitted effect of over 55% in size
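Cell growth measured by CellTiter-Glo luminescence after a minimum 48 h, 37 C compound exposure with 20 nM CPT in Tdp1-knockout DT40 cells stably expressing hTDP1, seeded 400/well; qHTS titration format.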
KB-V1 MDR tox: kills drug-selected multidrug resistant KB-V1 cells. Potency, µM (titrated, usually from 46.1 µM), hits mostly cytotoxic. actives 3.4% (n = 400,000). KB-V1 MDR cells viability, CellTiter-Glo, 72 h. AID 1347076; note: nearly all actives have a fitted effect of over 60% in size
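Cells of the MDR subline KB-V1 are plated, dosed with compound at multiple concentrations, and incubated 72 h at 37 degrees C; CellTiter-Glo is then added and luminescence read after 10 min.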
KB-3-1 tox: kills parental KB-3-1 adenocarcinoma cells | KB-3-1 viability, CellTiter-Glo ATP luminescence, 72 h | Potency, µM (titrated, usually from 46.1 µM), hits mostly cytotoxic | actives 1.4% (n = 400,000); note: nearly all actives have a fitted effect of over 60% in size
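KB-3-1 cells, DMEM (no phenol red) + 10% FBS; compound by pin transfer, 72 h, 37 °C. Readout: CellTiter-Glo luminescence after 10 min. Data normalized, curve-fitted.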
DT40 TDP1 no CPT: qHTS for Inhibitors of human tyrosyl-DNA phosphodiesterase 1 (TDP1): qHTS in cells in absence of CPT; actives 15% (n = 420,000); Potency, µM (series often up to 46.2 µM), inactives show at the top dose activity change, negative = growth inhibition, most hits filed as inhibitors; DT40 Tdp1-/- hTDP1 cells, no CPT, ATP luminescence, 48 h; note: nearly all actives have a fitted effect of over 55% in size
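Camptothecin absent (DMSO only). Human TDP1-complemented DT40 knockout cells, 400 cells/well, 37 °C for minimum 48 hr; ATP measured via CellTiter-Glo, 30 min dark incubation, luminescence.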
HT1080-NT tox: kills 2HG-producing HT-1080-NT fibrosarcoma cells; HT-1080-NT fibrosarcoma viability, CellTiter-Glo ATP luminescence, 48 h; Potency, µM (highest dose often 46.1 µM), without a hit: at the highest dose activity, negative = less viability, most hits filed as cytotoxic; actives 1.6% (n = 360,000);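 note: NT is the 2HG producing partner of a matched IDH1 knockdown line; 0% = DMSO-treated cells and -100% = media-only wells without cells; nearly all actives have a fitted effect of over 55% in size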
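Fibrosarcoma NT cells, 750 per well in 5% FBS RPMI, were exposed to compound for 48 hours. Viability: CellTiter-Glo luminescence.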
HT1080 IDH1KD tx: kills HT-1080 cells with IDH1 knockdown; AID 686971; actives 2% (n = 360,000); Potency, µM (doses to about 46.1 µM), for the others: top-dose activity, negative = toxicity, actives largely listed as cytotoxic; HT-1080 IDH1 knockdown viability, ATP luminescence, 48 h;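 note: 0% = DMSO wells and -100% = cell-free medium wells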
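HT-1080-IDH1KD cells (IDH1 knocked down), 750/well in RPMI with 5% FBS, treated with compound 48 h at 37 degrees C. Viability by CellTiter-Glo luminescence, normalised to DMSO and no-cell wells; concentration-response curves classed.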
* = called active by the depositor; i = inactive; ? = inconclusive; nt = not tested or not shown; [ ] = dose if it differs, or a comment. Sampled rows, rich in hits. Any-hit rate of the full collection: about 19%. Calls come from the whole dose curve; as a rule, active = well fitted curve in the direction sought with a large enough effect; inconclusive = small, poorly fitted or top-dose-only effect, or another doubt; inactive = no such curve, though single readings can be large; an effect the other way counts as inactive or inconclusive. Unless noted, % is set by controls: 0 for no effect and ±100 for the full control effect; potency is the fitted concentration of half-maximal effect.

SMILES	DT40 TDP1 CPT	KB-V1 MDR tox	KB-3-1 tox	DT40 TDP1 no CPT	HT1080-NT tox	HT1080 IDH1KD tx
CCOc1ccccc1NC(=O)c1cccc(NC(=O)CC(c2ccccc2)c2ccccc2)c1	23µM*	i	i	26µM*	5%	5%
CN(C)S(=O)(=O)N1CCC(Oc2ccc(C(=O)NC3CCOC(C)(C)C3)cc2)CC1 (centres undefined)	-13%	i	i	-15%	11%	10%
CCN(CC)CCCNC(=O)C1CCN(S(=O)(=O)CC)CC1	-3%	nt	nt	-6%	nt	nt
CCOc1ccc(C(C(=O)NC2CCCC2)N(CCCO)C(=O)c2ccc(-c3ccccc3)[nH]2)cc1 (centres undefined)	21µM*	i	i	18µM*	?	?
Cc1ccc(C(=O)Nc2nnc(NC(=S)Nc3ccccc3)s2)cc1	?	?	i	21µM*	-21%	-20%
Cc1ccc2nc(N)nnc2c1	?	?	i	0.52µM*	2%	3%
C=CCn1c2ccccc2c2nnc(SCC(=O)NC(C(=O)OC)C(C)C)nc21 (centres undefined)	?	8.2µM*	i	-18%	-10%	-7%
O=C(Cc1ccccc1Cl)Nc1cc(S(=O)(=O)N2CCOCC2)ccc1N1CCOCC1	-9%	16µM*	i	-15%	5%	11%
O=C(COC(=O)c1ccccc1Cl)NC1CCCCCC1	1%	i	i	-6%	11%	-1%
O=C(Nc1ccc2c(c1)OCO2)c1ccc2sc([C@H]3C[C@H](O)[C@@H](CO)O3)nc2c1	-5%	i	i	-25%	16%	14%
CCN(CC)CCNC(=O)c1c(C)n(-c2ccccc2)c2cc(Br)c(OC)cc12	?	i	?	18µM*	?	16µM*
CCc1ccccc1NC(=O)c1ccc2c(SCC(=O)O)c3c(nc2c1)CCC3	22%	i	i	-17%	nt	nt
Cc1ccc(-n2nc(C)c3c(C)c(CCC(=O)NC(C)c4ccccc4)c(C)nc32)cc1 (centres undefined)	?	i	i	?	6%	-1%
CN(CCN(C)c1nc(-c2cccs2)nc2ccccc12)C(=O)OC(C)(C)C	10µM*	nt	nt	14µM*	-21%	-25%
COC(=O)c1c(C)nn(-c2ccc(F)c(Cl)c2)c1-c1cc(C)on1	12µM*	i	?	5.2µM*	-15%	-19%
CC(C)c1ccc(NCCC(=O)c2cccs2)cc1	5.2µM*	i	i	5.2µM*	16%	8%
CNCCNS(=O)(=O)c1cccc2cnccc12	18µM*	nt	nt	?	nt	nt
Cc1ccc(Cn2c(=N)n(CC(O)COc3ccccc3)c3ccccc32)cc1 (centres undefined)	18µM*	16µM*	i	9.2µM*	-21%	?
CNc1ccc(-c2ccccc2OC)cn1	8%	i	i	-5%	?	10%
Cc1ccc(C(C)C)c(OCC(O)CN(C)Cc2ccccc2)c1 (centres undefined)	23µM*	i	i	?	?	?
CN(C)c1ccc(-c2ccc3ncnc(N(C)C)c3c2)cc1	0.46µM*	nt	nt	0.37µM*	nt	nt
O=C(Nc1cccc2ccccc12)c1ccco1	-22%	i	i	-8%	28%	21%
Cc1cccc(C(=O)N2CCc3cc(CNC(=O)COc4ccc(Cl)cc4)ccc32)c1	-28%	i	i	-20%	nt	nt
CCCCNC(=O)/C=C/c1ccc(S(=O)(=O)Nc2ccc(OC)cc2)cc1	-30%	i	i	-7%	-18%	-20%
CC(C)(C)OC(=O)N1CCC(c2c(C(=O)NCc3ccccc3)cnn2-c2ccccc2)CC1	?	i	i	?	nt	nt
SMILES	DT40 TDP1 CPT	KB-V1 MDR tox	KB-3-1 tox	DT40 TDP1 no CPT	HT1080-NT tox	HT1080 IDH1KD tx
COc1ccccc1-c1cc(C(=O)N/N=C/C=C/c2ccccc2[N+](=O)[O-])c2ccccc2n1	18µM*	i	i	21µM*	-1%	-4%
COc1ccc(/C=N/Nc2cc(N3CCCC3)nc(N3CCCC3)n2)cc1	21µM*	?	?	21µM*	13µM*	16µM*
CN(Cc1nccs1)C(=O)c1cc(COc2cccc3cnccc23)on1	7.3µM*	i	i	10µM*	23µM*	9.2µM*
COc1ccc(-c2c3c(=O)n(C)c(=O)n(C)c3cn2N2CCOCC2)cc1	-18%	i	i	?	-4%	-5%
CCc1cccc(NC(=O)Cn2c(=O)n(CCc3ccc(OC)c(OC)c3)c(=O)c3ccccc32)c1	-19%	i	?	-5%	nt	nt
CCCCn1c(=O)c2oc3ccccc3c2n(CC(=O)Nc2ccc(CC)cc2)c1=O	13µM*	nt	nt	?	nt	nt
C=CCn1c(COc2cccc(C)c2C)nnc1SCC(=O)N1CCN(c2ccccc2)CC1	?	i	?	?	-25%	-33%
Cc1ccc(NC(=O)C2CCCN2S(=O)(=O)c2ccc3c(c2)n(C)c(=O)c(=O)n3C)c(C)c1 (centres undefined)	0%	i	i	0%	18%	0%
O=C(CNC(=O)C(c1ccccc1)c1ccccc1)OCC(=O)c1cccs1	1.6µM*	i	i	1.5µM*	-3%	-6%
CCOC(=O)Cc1ccc(Nc2nc3cc(-c4sccc4C)sc3c(=O)n2C)cc1	2.9µM*	15µM*	10µM*	3.7µM*	8.2µM*	4.6µM*
CCn1c2ccc(C)cc2c2nnc(SCCN3CCOCC3)nc21	?	?	?	21µM*	-17%	?
O=C(Nc1ccccc1Cl)c1cc(C2CCCN(C(=O)c3cccs3)C2)on1 (centres undefined)	6%	i	i	-5%	-1%	13%
CCCc1cc(=O)oc2c3c(cc(OCC(=O)NCc4ccccn4)c12)OC(C)(C)CC3	23µM*	i	i	?	-2%	-9%
Cc1ccc(-c2c3c(=O)n(C)c(=O)n(C)c3c3c(-c4cccc(C)c4)nc4ccccc4n23)cc1	?	i	i	?	nt	nt
COc1ccccc1-c1cnc(C(O)c2ccc(F)cc2C)[nH]1 (centres undefined)	?	?	i	?	-15%	-11%
CCc1ccccc1NC(=O)CN(C)C(=O)c1cc(C2CC2)nc2c1cnn2C(C)C	-24%	?	i	-4%	5%	0%
CCn1c(=O)cc(OCC(=O)N(C)c2ccccc2F)c2ccccc21	-19%	i	i	-26%	12%	15%
O=C(C1CCOC1)N1CCOc2ccc(CN3CCC(Oc4cccnc4)CC3)cc2C1 (centres undefined)	-13%[9.04 µM]	nt	nt	-10%	nt	nt
